Cruzain inh Det: cruzain (T. cruzi) inhibition with detergent. purified cruzain, Z-FR-AMC fluorescence, 0.01% Triton. AID 1478. Potency, µM, usual class: inhibitors. hit rate 0.43% among 200,000. P25779; further: nearly all actives have a fitted effect of over 40% in size
Target sequence (P25779 123-467 limits assumed): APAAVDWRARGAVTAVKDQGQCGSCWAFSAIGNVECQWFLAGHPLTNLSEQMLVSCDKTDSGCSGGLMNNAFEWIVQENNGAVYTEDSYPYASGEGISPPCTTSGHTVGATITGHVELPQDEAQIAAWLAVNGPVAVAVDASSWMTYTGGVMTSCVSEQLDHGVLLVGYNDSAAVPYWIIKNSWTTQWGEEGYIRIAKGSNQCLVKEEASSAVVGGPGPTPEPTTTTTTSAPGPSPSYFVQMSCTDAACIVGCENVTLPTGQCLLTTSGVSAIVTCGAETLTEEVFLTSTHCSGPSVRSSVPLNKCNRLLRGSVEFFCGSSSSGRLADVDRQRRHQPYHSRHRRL
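Detergent-containing arm of a paired screen for aggregation-based inhibition: 0.01% Triton X-100 present. Cruzain at 1.5 nM cleaved 2 uM Z-FR-AMC at pH 5.5 with 5 mM DTT; AMC fluorescence gain over 60 s measured activity.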
Cruzain noTriton: blocks cruzain activity in detergent-free assay; purified cruzain, Z-FR-AMC fluorescence, no detergent; Potency, µM, usual class: inhibitors; hit rate 2.3% among 200,000; AID 1476; P25779; further: nearly all actives have a fitted effect of over 40% in size
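Detergent-free condition (0.00005% Triton X-100) in acetate buffer pH 5.5 with DTT. 1.5 nM enzyme and compound were pre-mixed 15 min, then 2 uM Z-FR-AMC substrate added; reaction progress from fluorescence change between first and third reads (60 s).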
Each line names hits and unclear results; the compound was inactive in the other large screens. In the library only some 2.6% were active in any assay of this set; here they are far more common. The call rests on the fitted dose curve; in most records, active means well fitted curve in the direction sought with a large enough effect; inconclusive means small, poorly fitted or top-dose-only effect, or another doubt; inactive means no such curve, though single readings can be large; an effect the other way counts as inactive or inconclusive.

O=C(O)[C@@H]1[C@H](C(=O)O)[C@]2(Cl)C(Cl)=C(Cl)[C@@]1(Cl)C2(Cl)Cl	none
Cc1ccc(-c2csc(N(Cc3ccccc3)C(=O)COc3ccccc3)n2)cc1	Cruzain noTriton 7.9µM
Cc1sc(NC(=O)/C=C/C(=O)O)c(C(N)=O)c1-c1ccc(C(C)(C)C)cc1	none
Cc1cc(C)c(-c2cc(NC(=O)COC(=O)c3ccc(C#N)cc3)n(-c3ccccc3)n2)cc1C	Cruzain noTriton 16µM
COc1cccc(Cn2c(=O)n(-c3cccc(Cl)c3)c(=O)c3c4c(sc32)CN(C(C)=O)CC4)c1	Cruzain noTriton inconclusive
CCC(CC)C(=O)Nc1ccc2nc(SCC(=O)N3CCOCC3)sc2c1	none
O=C(NCC(c1cccnc1)N1CCc2ccccc2C1)C(=O)Nc1ccc(F)cc1F (configuration not stated)	none
Cn1c(=O)c(=O)n(C)c2cc(S(=O)(=O)Nc3ccc(Cl)c(C(F)(F)F)c3)ccc21	none
O=S1(=O)c2ccccc2N(Cc2ccccc2)c2ccccc21	none
CCOC(=O)c1ccccc1NC(=O)Cn1c(=O)n(Cc2nc(-c3ccccc3)no2)c(=O)c2ccccc21	none
Cc1ccn2cc(-c3ccc(S(=O)(=O)N4CCOCC4)cc3)nc2c1	Cruzain inh Det 28µM, Cruzain noTriton inconclusive
COc1ccc(CNC(=O)CCc2c(C)c3ccc(OC)c(C)c3oc2=O)cc1OC	none
N#Cc1cc(C(=O)c2cc(Cl)ccc2O)cn(-c2ccccc2)c1=O	none
CCc1cccc(-n2c(=O)c3cccnc3n2CC(=O)Nc2ccccc2C(=O)OC)c1	none
CCOc1ccc(/C=C/C(=O)Nc2ccc(C(N)=O)cc2)cc1OC	none
O=[N+]([O-])c1ccccc1S(=O)(=O)NCCC1=CCCCC1	none
Cc1ccc2c(CC(=O)Nc3ccc(S(=O)(=O)N4CCCCC4C)cc3)coc2c1C (configuration not stated)	Cruzain noTriton inconclusive
COc1ccc(-n2nc(C)c3c(C(F)(F)F)cc(-c4cccnc4)nc32)cc1	none
Cc1ccc(-c2nc3ccccc3[nH]2)cc1NC(=O)COc1ccc(Cl)cc1Cl	none
Cc1ccc(Cl)cc1NC(=O)Cn1c(=O)n(Cc2ccc(C(=O)NCc3ccc4c(c3)OCO4)cc2)c(=O)c2ccccc21	none
O=C(Nc1nc(-c2cccc([N+](=O)[O-])c2)cs1)C(c1ccccc1)c1ccccc1	Cruzain noTriton 10µM
CCc1ccccc1NC(=O)CN1C(=O)C2CCCN2c2ncc(Cl)cc21 (configuration not stated)	none
CN(C)c1ccc(N=Cc2nc(-c3ccccc3)oc2OC(=O)c2ccccc2)cc1	Cruzain noTriton inconclusive
Cn1nnc(NCc2cc(Br)ccc2OCc2cccs2)n1	Cruzain noTriton 32µM
Cc1ccc2c(c1)c(N=NC(N)=S)c(O)n2Cc1ccccc1	Cruzain inh Det inconclusive, Cruzain noTriton 2.51µM
Cc1cc2nc(-c3ccc(SCC(=O)N4CCc5ccccc54)nc3)[nH]c2cc1C	Cruzain noTriton 15.8µM
COc1ccc(Nc2c(-c3ccco3)nc3cccc(C)n23)cc1	none
O=C(CSc1ncnc2scc(-c3ccc(Cl)cc3)c12)NCc1ccc2c(c1)OCO2	Cruzain noTriton inconclusive
CCC(C)NC(=O)COC(=O)c1oc2ccccc2c1CSc1ccc(Cl)cc1 (configuration not stated)	Cruzain noTriton 25µM
CCCCCC(=O)Nc1nc(C)c(-c2csc(Nc3cc(Cl)ccc3OC)n2)s1	Cruzain noTriton 3.2µM
COC(=O)c1nn(-c2ccccc2)c(Cl)c1/C=N/OCc1ccc(Cl)cc1Cl	none
Cc1cccc(N=C2NN=C(c3ccc4c(c3)OCCO4)CS2)c1	Cruzain noTriton 15.8µM
Cc1ccc(-c2nnc(SCC(=O)Nc3ccc4c(c3)oc3ccccc34)n2C)c(Cl)c1	Cruzain noTriton inconclusive
Cc1ccc2nc(-c3ccc(S(=O)(=O)N4CCOCC4)cc3)cn2c1	none
Cc1ccc(NC(=O)Cn2c(=O)n(Cc3ccc(C(=O)NCc4ccc5c(c4)OCO5)cc3)c(=O)c3ccccc32)cc1	Cruzain noTriton inconclusive
COC(=O)CSc1nnc(NC(=O)/C=C\c2ccc3c(c2)OCO3)s1	none
O=C(CSc1nc2c([nH]c3ccccc32)c(=O)n1-c1ccc(Cl)cc1)N1CCOCC1	none
CCOc1ccc(C2N3CC4(C(C)C)CN2CC(C(C)C)(C3)C4=O)cc1OC (configuration not stated)	none
CSc1ccccc1N=Cc1nc(-c2ccccc2)oc1O	none
CCNc1cc2oc(=O)c(CN3CCOCC3)c(C)c2cc1C	Cruzain inh Det 28µM, Cruzain noTriton inconclusive
N#C/C(=C\C=C\c1ccccc1)c1nc(-c2ccc3c(c2)OCO3)cs1	Cruzain noTriton 25µM
O=S(=O)(c1ccc(Cl)cc1)c1nc(-c2cccc(Br)c2)oc1NCc1ccccc1	Cruzain noTriton 13µM
